Here are results for 15 targets from the supplement of paper PMC10849652.

What all share (test): log2 fold change, soluble protein after heating vs DMSO (PISA); higher = thermal stabilisation; K562 cells, 10 uM, 30 min; active = over 0.2 and 3.5 SD of the protein, either way, in both replicates (recomputed)
Compound in assay [1]: CS(=O)(=O)c1ccc(-c2cnc(N)c(C(=O)Nc3ccccc3)n2)cc1
In outline: (§1)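 Values are thermal stability changes relative to control samples and are taken from duplicates. They are stated as log2 fold changes. Before quantification by TMTpro 16plex LC-MS/MS with equalised channel sums, K562 cells at 2×10^6 cells/mL were treated with 10 μM compound for 30 min, heated in aliquots for 3 min across 48°C-58°C, pooled, extracted in PBS with 0.5% NP-40 at 4°C, and centrifuged at 21,000xg for 90 min to give the soluble supernatant.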

Compound in assay [2]: C[C@@H](Oc1cc(-c2cnn(C3CCNCC3)c2)cnc1N)c1c(Cl)ccc(F)c1Cl [crizotinib]
In outline:
as §1

Compound in assay [3]: C[C@@H]1COCCN1C2=NC(=NC(=C2)C3(CC3)S(=O)(=O)C)C4=C5C=CNC5=CC=C4
In outline:
as §1

Compound in assay [4]: C[C@H](C1=CC=C(C=C1)C(=O)NC2=C3C=CNC3=NC=C2)N
In outline: as §1

Compound in assay [5]: C[C@H](Nc1ncnc2nc[nH]c12)c1cc2cccc(Cl)c2c(=O)n1-c1ccccc1 [duvelisib]
In outline: as §1

Compound in assay [6]: Cc1cc(Nc2cc(CN3CCOCC3)c3nc(C)c(Cc4ccc(Cl)cc4F)n3n2)n[nH]1 [gandotinib]
In outline:
as §1

Compound in assay [7]: Cc1cc(Nc2cc(N3CCN(C)CC3)nc(Sc3ccc(NC(=O)C4CC4)cc3)n2)n[nH]1 [tozasertib]
In outline:
as §1

Compound in assay [8]: Cc1cc(SCc2sc(-c3ccc(C(F)(F)F)cc3)nc2C)ccc1OCC(=O)O
An outline of the steps: as §1

Compound in assay [9]: Cc1ccc(-n2nc(C(C)(C)C)cc2NC(=O)Nc2ccc(OCCN3CCOCC3)c3ccccc23)cc1 [doramapimod]
An outline of the steps:
as §1

Compound in assay [10]: Cc1ccc(C(=O)N(CCCN)[C@@H](c2nc3cc(Cl)ccc3c(=O)n2Cc2ccccc2)C(C)C)cc1 [ispinesib]
In outline: as §1

Of roughly 7,900 targets only a part is listed; those with a hit were picked by preference. About 0.6% of all pairs of compound and target were hits. A number with no mark means an inactive call.

Chain of UniProt O60333 (O60333 whole entry, looked up): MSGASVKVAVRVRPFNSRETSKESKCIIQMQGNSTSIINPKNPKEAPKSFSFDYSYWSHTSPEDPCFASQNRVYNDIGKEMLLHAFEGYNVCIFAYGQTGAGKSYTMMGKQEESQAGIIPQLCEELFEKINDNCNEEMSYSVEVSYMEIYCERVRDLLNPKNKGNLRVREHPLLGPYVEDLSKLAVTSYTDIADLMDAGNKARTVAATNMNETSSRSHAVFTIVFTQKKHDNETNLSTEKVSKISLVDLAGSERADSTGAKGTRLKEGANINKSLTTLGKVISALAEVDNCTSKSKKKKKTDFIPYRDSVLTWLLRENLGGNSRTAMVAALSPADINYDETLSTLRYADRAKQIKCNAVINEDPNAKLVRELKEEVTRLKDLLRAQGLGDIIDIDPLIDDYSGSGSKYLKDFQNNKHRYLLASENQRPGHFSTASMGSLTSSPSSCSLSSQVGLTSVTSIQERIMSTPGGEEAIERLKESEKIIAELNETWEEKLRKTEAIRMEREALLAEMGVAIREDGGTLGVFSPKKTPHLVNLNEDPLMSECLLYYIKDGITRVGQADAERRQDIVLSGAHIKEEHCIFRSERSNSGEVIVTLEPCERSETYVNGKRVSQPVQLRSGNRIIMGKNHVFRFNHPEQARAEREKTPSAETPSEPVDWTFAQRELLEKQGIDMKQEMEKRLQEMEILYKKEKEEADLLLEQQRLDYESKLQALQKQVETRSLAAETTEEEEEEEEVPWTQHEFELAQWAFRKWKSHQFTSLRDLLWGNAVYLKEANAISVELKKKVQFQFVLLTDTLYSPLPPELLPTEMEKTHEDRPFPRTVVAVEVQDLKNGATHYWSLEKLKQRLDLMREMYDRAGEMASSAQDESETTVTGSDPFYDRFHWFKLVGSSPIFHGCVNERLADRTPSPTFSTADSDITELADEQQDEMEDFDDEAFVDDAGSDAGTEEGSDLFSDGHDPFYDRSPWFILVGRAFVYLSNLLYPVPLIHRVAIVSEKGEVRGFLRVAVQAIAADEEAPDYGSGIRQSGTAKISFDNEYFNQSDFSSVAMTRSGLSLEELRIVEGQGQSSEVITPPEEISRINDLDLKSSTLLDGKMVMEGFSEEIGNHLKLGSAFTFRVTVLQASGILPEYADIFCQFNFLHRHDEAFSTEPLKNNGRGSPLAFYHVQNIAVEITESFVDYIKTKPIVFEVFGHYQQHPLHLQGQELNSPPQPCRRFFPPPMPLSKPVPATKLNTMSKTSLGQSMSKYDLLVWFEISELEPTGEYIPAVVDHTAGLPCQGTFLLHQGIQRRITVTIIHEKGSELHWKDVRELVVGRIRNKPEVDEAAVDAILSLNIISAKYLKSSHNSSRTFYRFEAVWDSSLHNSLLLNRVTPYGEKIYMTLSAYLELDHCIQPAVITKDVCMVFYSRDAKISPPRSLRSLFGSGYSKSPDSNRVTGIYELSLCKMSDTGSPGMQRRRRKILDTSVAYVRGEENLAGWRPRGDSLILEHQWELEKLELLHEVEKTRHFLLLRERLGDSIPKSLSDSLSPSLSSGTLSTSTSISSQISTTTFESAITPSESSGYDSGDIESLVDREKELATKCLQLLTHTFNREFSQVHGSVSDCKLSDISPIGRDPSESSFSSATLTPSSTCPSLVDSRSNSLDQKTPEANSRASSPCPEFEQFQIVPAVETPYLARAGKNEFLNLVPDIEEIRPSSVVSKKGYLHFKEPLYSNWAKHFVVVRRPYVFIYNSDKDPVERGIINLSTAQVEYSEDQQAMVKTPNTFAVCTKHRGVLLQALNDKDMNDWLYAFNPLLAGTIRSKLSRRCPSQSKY
Chain of UniProt Q9NWZ3 (Q9NWZ3 whole entry, looked up): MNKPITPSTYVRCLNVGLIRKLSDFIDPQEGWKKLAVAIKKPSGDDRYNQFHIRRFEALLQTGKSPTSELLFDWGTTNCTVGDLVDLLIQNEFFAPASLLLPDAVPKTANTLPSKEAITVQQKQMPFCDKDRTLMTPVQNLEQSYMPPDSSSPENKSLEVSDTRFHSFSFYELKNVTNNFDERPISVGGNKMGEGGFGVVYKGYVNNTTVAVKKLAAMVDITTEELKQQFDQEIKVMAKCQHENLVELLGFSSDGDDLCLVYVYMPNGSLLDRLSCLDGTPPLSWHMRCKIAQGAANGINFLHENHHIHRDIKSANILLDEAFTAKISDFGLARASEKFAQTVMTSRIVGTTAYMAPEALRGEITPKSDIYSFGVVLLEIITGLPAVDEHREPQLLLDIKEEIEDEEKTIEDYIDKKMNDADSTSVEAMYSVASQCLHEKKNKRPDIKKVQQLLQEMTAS
Chain of UniProt O43766 (O43766 whole entry, looked up): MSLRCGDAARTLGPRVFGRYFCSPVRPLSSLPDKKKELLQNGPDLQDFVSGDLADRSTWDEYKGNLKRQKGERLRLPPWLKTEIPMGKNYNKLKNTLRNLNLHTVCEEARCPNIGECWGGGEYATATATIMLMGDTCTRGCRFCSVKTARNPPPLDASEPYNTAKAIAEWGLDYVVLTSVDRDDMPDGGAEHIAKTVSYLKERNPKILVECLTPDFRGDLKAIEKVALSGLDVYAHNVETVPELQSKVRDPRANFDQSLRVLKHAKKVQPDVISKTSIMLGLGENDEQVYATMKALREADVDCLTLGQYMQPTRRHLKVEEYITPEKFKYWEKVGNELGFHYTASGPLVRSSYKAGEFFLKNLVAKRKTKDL
Chain of UniProt Q86UP2 (Q86UP2 whole entry, looked up): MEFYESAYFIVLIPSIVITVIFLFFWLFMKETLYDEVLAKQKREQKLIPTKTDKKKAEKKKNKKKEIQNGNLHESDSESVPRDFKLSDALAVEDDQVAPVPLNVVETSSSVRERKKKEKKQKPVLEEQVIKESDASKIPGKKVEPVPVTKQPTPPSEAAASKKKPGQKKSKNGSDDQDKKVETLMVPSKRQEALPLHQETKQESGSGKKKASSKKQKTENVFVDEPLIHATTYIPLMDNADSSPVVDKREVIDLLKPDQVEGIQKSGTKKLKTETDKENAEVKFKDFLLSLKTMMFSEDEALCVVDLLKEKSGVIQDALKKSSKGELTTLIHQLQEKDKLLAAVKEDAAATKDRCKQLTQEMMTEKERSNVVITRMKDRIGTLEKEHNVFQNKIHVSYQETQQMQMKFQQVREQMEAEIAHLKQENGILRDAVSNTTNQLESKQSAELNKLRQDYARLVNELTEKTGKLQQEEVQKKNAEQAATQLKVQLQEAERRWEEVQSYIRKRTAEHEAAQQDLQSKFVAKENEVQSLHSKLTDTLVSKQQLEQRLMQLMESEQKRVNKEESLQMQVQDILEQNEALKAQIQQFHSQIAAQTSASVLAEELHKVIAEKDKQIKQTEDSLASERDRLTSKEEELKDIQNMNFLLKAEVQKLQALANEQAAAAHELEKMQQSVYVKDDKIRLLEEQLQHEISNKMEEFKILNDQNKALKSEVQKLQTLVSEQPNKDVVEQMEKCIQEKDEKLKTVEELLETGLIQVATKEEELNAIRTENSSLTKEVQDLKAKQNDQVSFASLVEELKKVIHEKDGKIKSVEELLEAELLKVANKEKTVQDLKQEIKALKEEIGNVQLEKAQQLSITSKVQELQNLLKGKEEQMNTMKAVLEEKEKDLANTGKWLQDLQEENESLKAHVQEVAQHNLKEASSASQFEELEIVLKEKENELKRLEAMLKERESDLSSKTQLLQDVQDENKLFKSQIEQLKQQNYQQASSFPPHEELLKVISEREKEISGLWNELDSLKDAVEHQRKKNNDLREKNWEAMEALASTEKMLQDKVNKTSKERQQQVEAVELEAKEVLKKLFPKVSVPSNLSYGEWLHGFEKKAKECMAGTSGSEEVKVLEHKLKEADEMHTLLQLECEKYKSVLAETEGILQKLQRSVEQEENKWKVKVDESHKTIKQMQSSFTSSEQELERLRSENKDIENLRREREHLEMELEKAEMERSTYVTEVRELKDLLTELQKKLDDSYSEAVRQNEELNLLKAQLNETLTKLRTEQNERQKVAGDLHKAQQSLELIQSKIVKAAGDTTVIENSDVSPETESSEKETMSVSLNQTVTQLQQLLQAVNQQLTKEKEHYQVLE
Chain of UniProt P33947 (P33947 whole entry, looked up): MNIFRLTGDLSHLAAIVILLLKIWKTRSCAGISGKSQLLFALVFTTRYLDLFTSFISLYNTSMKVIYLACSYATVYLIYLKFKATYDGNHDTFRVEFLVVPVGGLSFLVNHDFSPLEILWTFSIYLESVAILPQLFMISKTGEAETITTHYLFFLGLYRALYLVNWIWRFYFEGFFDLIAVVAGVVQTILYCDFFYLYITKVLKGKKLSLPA
Chain of UniProt A1L0T0 (A1L0T0 whole entry, looked up): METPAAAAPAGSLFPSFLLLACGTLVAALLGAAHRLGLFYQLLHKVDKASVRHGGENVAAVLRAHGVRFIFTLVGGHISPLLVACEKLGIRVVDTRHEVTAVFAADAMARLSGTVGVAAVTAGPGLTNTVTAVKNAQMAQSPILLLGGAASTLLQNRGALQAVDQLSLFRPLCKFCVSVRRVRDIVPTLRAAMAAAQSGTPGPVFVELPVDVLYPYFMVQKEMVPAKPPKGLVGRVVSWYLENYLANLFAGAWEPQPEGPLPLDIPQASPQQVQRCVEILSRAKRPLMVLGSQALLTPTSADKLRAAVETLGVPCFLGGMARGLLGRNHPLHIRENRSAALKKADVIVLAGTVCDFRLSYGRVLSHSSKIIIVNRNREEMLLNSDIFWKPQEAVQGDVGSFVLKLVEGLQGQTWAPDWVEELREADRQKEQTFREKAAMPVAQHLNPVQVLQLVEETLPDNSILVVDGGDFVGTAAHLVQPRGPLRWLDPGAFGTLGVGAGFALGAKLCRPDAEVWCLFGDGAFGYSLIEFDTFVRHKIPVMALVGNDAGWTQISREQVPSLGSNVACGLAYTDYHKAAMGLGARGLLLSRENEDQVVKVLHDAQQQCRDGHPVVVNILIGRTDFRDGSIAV

For MICU1 isoform 3 (UniProt Q9BPX6), the log2 fold change was -0.024 in assay [1]; -0.207 in assay [2]; -0.101 in assay [3]; 0.023 in assay [4]; -0.04 in [5]; -0.128 in assay [6]. The log2 fold change was -0.102 in assay [7], 0.021 in assay [8], -0.011 in [9] and -0.458 (active) in [10].
Take JAK3 (UniProt P52333): the log2 fold change in [1] was 0.001; in [2], 0.048; in [3], 0.142; in assay [4] it was -0.062; in [5], 0.133; in assay [6], -0.132. In addition, the log2 fold change in assay [7] is 0.032; in [8] it was 0.135; in [9], -0.071; in [10] it was 0.087.
As for LIAS (UniProt O43766), the log2 fold change in [1] was 0.035; in [2], 0.03; in assay [3], 0.039; in assay [4], 0.075; in [5], 0.043; in [6] it was 0.086. The log2 fold change is -0.015 in assay [7], -0.08 in assay [8], 0 in assay [9] and -0.24 in [10].
For the target KIF2C (UniProt Q99661), the log2 fold change in [1] was -0.016; in [2] it was -0.171; in assay [3], -0.028; in [4], 0.012; in assay [5] it was -0.048; in assay [6], -0.065. Further, the log2 fold change was -0.035 in [7], 0.082 in [8], 0.007 in [9] and -0.028 in assay [10].
Take MAIP1 (UniProt Q8WWC4): the log2 fold change in assay [1] was 0.071; in [2] it was -0.114; in [3] it was 0.062; in assay [4] it was -0.072; in assay [5], 0.025; in assay [6] it was -0.025. Further, the log2 fold change was 0.027 in assay [7], -0.005 in assay [8], -0.008 in assay [9] and -0.21 in assay [10].
With KIF1B isoform 4 (UniProt O60333), the log2 fold change in assay [1] was 0.002; in assay [2] it was -0.067; in assay [3], 0.048; in assay [4] it was 0.035; in [5] it was 0.011; in [6], -0.043. For the same target, the log2 fold change in assay [7] was 0.03; in assay [8], 0.052; in [9], 0.029; in [10] it was -0.149.
For IRAK4 (UniProt Q9NWZ3), the log2 fold change was 0.034 in [1]; -0.025 in assay [2]; 0.003 in [3]; 0.046 in assay [4]; -0.01 in assay [5]; -0.107 in assay [6]. Further, the log2 fold change in [7] is 0.061; in [8] it was 0.104; in [9], -0.047; in [10], -0.05.
Take KDELR2 (UniProt P33947): the log2 fold change in [1] is 0.056; in assay [2], 0.035; in assay [3] it was 0.205; in assay [4], -0.096; in assay [5], 0.099; in assay [6], -0.107. In addition, the log2 fold change in [7] is -0.027; in [8] it was -0.007; in assay [9], 0.016; in assay [10], 0.016.
MAP3K4 isoform 2 (UniProt Q9Y6R4): the log2 fold change in assay [1] is 0.012; in [2], -0.256 (active); in [3], 0.042; in [4] it was -0.017; in [5], 0.02; in assay [6], -0.054. For the same target, the log2 fold change in assay [7] was 0.026; in [8], 0; in assay [9], 0.02; in assay [10], 0.021.
With KTN1 (UniProt Q86UP2), the log2 fold change in assay [1] was -0.016; in [2], -0.078; in [3], -0.028; in [4], 0.122; in assay [5], -0.027; in assay [6], -0.047. The log2 fold change was -0.007 in assay [7], 0.097 in [8], 0.094 in [9] and -0.207 in assay [10].
Turning to MAP4 (UniProt P27816), the log2 fold change in [1] is -0.004; in assay [2] it was 0.012; in assay [3], -0.025; in assay [4] it was -0.035; in assay [5], -0.03; in assay [6], 0.006. For the same target, the log2 fold change in assay [7] is -0.023; in [8], -0.051; in assay [9] it was 0.008; in assay [10] it was -0.014.
Consider LUC7L3 (UniProt O95232), for which the log2 fold change in assay [1] was -0.001; in assay [2] it was -0.045; in assay [3] it was -0.022; in [4], -0.219 (active); in [5] it was -0.001; in assay [6], 0.065. In addition, the log2 fold change in assay [7] was 0.011; in [8] it was 0.02; in assay [9] it was 0; in [10], 0.099.
With MARCKS (UniProt P29966), the log2 fold change in [1] is 0.022; in assay [2], 0.198; in assay [3], -0.042; in assay [4], -0.191; in assay [5] it was 0.006; in assay [6], 0.234. Moreover, the log2 fold change in assay [7] is -0.068; in [8] it was 0.025; in [9], 0; in assay [10], -0.031.
For the target ILVBL (UniProt A1L0T0), the log2 fold change in [1] was 0.055; in [2], 0; in assay [3] it was 0.058; in assay [4], 0.061; in assay [5], 0.106; in assay [6], 0.02. In addition, the log2 fold change in [7] is -0.067; in [8] it was -0.005; in assay [9], -0.003; in assay [10] it was 0.213 (active).
On to IKZF1 (UniProt Q13422), for which the log2 fold change in assay [1] was -0.065; in assay [2], -0.048; in assay [3] it was 0.008; in assay [4], -0.069; in assay [5], 0.111; in [6], -0.038. Also, the log2 fold change in [7] is -0.078; in [8] it was 0.039; in [9] it was -0.016; in assay [10], -0.186.
